“And” between values parts separate entries of the source, which are not always exact repeats. Identical values can stand only once. Out of some 5,500 compounds screened, about 2,000 (36%) were called active. Inconclusive results (about 18%) are left out. No stated cut-off is given here; in the data, active means normalized growth mostly below about 0.91 (no sharp cut-off); inconclusive means no clear call, values can overlap the other calls; inactive means mostly above about 0.92. Some of the results follow.
Test: chemical genetic growth profiling, strain panel (AID 1159580);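 further: tested at 20 µM; growth read once vehicle control cultures reached saturation at 30 °C; 1 = growth at the plate median or of vehicle wells; lower values mean less growth of the strain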
Conditions: S. cerevisiae deletion strains, growth OD

Measured: normalized growth

CC(=O)[C@H]1CCC2C3C[C@H](C)C4=CC(=O)CC[C@]4(C)C3[C@@H](O)C[C@@]21C (stereo partly drawn)
inactive: locus YAL021C, strain ccr4, active compounds read low 0.988 | locus YAL026C, strain drs2, active compounds read low 0.989 | locus YAL030W, strain snc1, active compounds read low 0.986 | locus YBL061C, strain skt5, active compounds read low 0.988 | locus YBR009C, strain hhf1, active compounds read low 1 | locus YBR021W, strain FUR4, active compounds read low 0.979 | locus YBR023C, strain chs3, active compounds read low 0.983 | locus YBR171W, strain sec66, active compounds read low 0.973 | locus YBR229C, strain ROT2, active compounds read low 0.994 | locus YBR231C, strain swc5, active compounds read low 0.994 | locus YBR279W, strain paf1, active compounds read low 0.99 | locus YCL011C, strain gbp2, active compounds read low 0.964 | locus YCL016C, strain dcc1, active compounds read low 0.953 | locus YCL029C, strain bik1, active compounds read low 0.983 | locus YCL061C, strain MRC1, active compounds read low 0.989 | locus YCL069W, strain vba3, active compounds read low 0.983 | locus YCR088W, strain abp1, active compounds read low 0.98 | locus YDL005C, strain med2, active compounds read low 0.984 | locus YDL035C, strain GPR1, active compounds read low 1.02 | locus YDL040C, strain nat1, active compounds read low 0.987 | locus YDL074C, strain BRE1, active compounds read low 0.98 | locus YDL101C, strain DUN1, active compounds read low 0.993 | locus YDL134C, strain PPH21, active compounds read low 1.01 | locus YDL185W, strain tfp1, active compounds read low 0.965 | locus YDL192W, strain arf1, active compounds read low 0.981 | locus YDR001C, strain nth1, active compounds read low 0.977 | locus YDR069C, strain doa4, active compounds read low 1.02 | locus YDR101C, strain arx1, active compounds read low 0.989 | locus YDR137W, strain rgp1, active compounds read low 0.921 | locus YDR159W, strain sac3, active compounds read low 1.01 | locus YDR162C, strain NBP2, active compounds read low 0.99 | locus YDR195W, strain ref2 0.997 | locus YDR297W, strain sur2, active compounds read low 0.985 | locus YDR318W, strain mcm21, active compounds read low 0.988 | locus YDR334W, strain swr1, active compounds read low 0.963 | locus YDR335W, strain msn5, active compounds read low 0.984 | locus YDR388W, active compounds read low 0.986 | locus YDR392W, strain spt3, active compounds read low 0.897 | locus YDR502C, strain sam2, active compounds read low 0.978 | locus YEL003W, strain gim4, active compounds read low 1 | locus YEL037C, strain rad23, active compounds read low 0.975 | locus YEL061C, strain CIN8 (second series), active compounds read low 0.977 | locus YEL061C, strain CIN8, active compounds read low 0.99 | locus YER015W, strain faa2, active compounds read low 0.992 | locus YER016W, strain bim1, active compounds read low 0.996 | locus YER110C, active compounds read low 0.969 | locus YER111C, strain swi4, active compounds read low 0.982 | locus YER155C, strain BEM2 (second series), active compounds read low 1 | locus YER155C, strain BEM2, active compounds read low 0.991 | locus YER167W, strain BCK2, active compounds read low 0.986 | locus YFR010W, strain ubp6, active compounds read low 0.986 | locus YGL078C, strain dbp3, active compounds read low 0.991 | locus YGL086W, strain mad1, active compounds read low 1.01 | locus YGL167C, strain pmr1, active compounds read low 0.971 | locus YGL173C, strain kem1, active compounds read low 0.995 | locus YGL227W, strain vid30, active compounds read low 0.978 | locus YGL240W, strain doc1, active compounds read low 1.02 | locus YGL248W, strain PDE1, active compounds read low 0.984 | locus YGL253W, strain hxk2, active compounds read low 0.976 | locus YGR135W, strain pre9, active compounds read low 0.939 | locus YGR252W, strain gcn5, active compounds read low 1.06 | locus YHR013C, strain ard1, active compounds read low 0.945 | locus YHR027C, strain rpn1, active compounds read low 0.98 | locus YHR030C, strain SLT2, active compounds read low 0.996 and 0.986 | locus YHR079C, strain IRE1 (second series), active compounds read low 0.98 | locus YHR079C, strain IRE1, active compounds read low 0.966 | locus YHR094C, strain hxt1, active compounds read low 0.984 | locus YHR129C, strain ARP1, active compounds read low 0.995 | locus YHR142W, strain chs7, active compounds read low 0.95 | locus YHR200W, strain rpn10, active compounds read low 0.981 | locus YIL066C, strain RNR3, active compounds read low 0.993 | locus YIL073C, strain SPO22, active compounds read low 0.899 | locus YIL125W, strain kgd1, active compounds read low 0.996 | locus YIR030C, strain dcg1, active compounds read low 0.975 | locus YJL092W, strain hpr5, active compounds read low 0.977 | locus YJL095W, strain BCK1 (second series), active compounds read low 0.982 | locus YJL095W, strain BCK1, active compounds read low 0.969 and 0.976 | locus YJL115W, strain asf1, active compounds read low 0.973 | locus YJL129C, strain trk1, active compounds read low 0.959 | locus YJL134W, strain LCB3, active compounds read low 0.99 | locus YJL154C, strain vps35, active compounds read low 0.972 | locus YJL164C, strain tpk1, active compounds read low 0.997 | locus YJL166W, strain qcr8, active compounds read low 0.979 | locus YJL168C, strain set2, active compounds read low 0.994 | locus YJL187C, strain SWE1 (second series), active compounds read low 0.993 | locus YJL187C, strain SWE1, active compounds read low 0.985 | locus YJR043C, strain POL32, active compounds read low 1.03 | locus YJR066W, strain TOR1, active compounds read low 0.925

Source: PubChem BioAssay AID1159580 (chemical genetic matrix, 2015)
